The values that follow come from PubChem BioAssay (NCATS).

Unmarked numbers belong to inactive results. Records with an inconclusive call do not appear. Active and inactive are the calls of the source. Unless noted, calls follow the shape of the dose curve; as a rule, active = well fitted curve in the direction sought with a large enough effect; inconclusive = small, poorly fitted or top-dose-only effect, or another doubt; inactive = no such curve, though single readings can be large; an effect the other way counts as inactive or inconclusive.

Test [1] can be described thus: AP1 Signaling Pathway (AID 357; active = well fitted curve in either direction with a large enough effect, not every such curve was filed as active;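 also: ME-180 reporter cells stimulated with EGF at its EC50 level; % is scaled to controls: 0 for no effect and ±100 for the full control effect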). Particulars: ME-180 AP-1-bla reporter, EGF-induced, beta-lactamase ratio, 5 h; at 7.69 µM (top of the series) unless noted. The method in brief:
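In this screen, ME-180 cells in Opti-MEM with 0.5% dialyzed FBS received EC50 EGF and compound titrations for 5 h. AP-1 reporter beta-lactamase was detected via CCF4 ratio, giving AC50 for positive and negative modulators.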

The target in test [2] is Cytochrome P450 1A2 (Homo sapiens) (UniProt P05177). The test is described as follows: p450-cyp1a2 (AID 410; calls by dose curve; also: potency is read from the fitted curve at half-maximal effect;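 as to activity change, negative = inhibition: -100% = full effect of reference inhibitor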). The method in brief:
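Luminescent demethylation readout: Luciferin-ME (100uM, equal to Km) turned over by 20nM CYP1A2 for 60 min at room temperature after NADPH regeneration addition, following 10 min compound preincubation. Normalization used 57 uM furafylline as full inhibition.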

The nature of test [3]: Stat Signaling Pathway (AID 446; active = well fitted curve in either direction with a large enough effect, not every such curve was filed as active;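 also: ME-180 cervical cancer cells given 40 pM IL-6 alongside compound; SIE-controlled beta-lactamase reporter measured as 460/530 nm FRET emission ratio; % is scaled to controls: 0 for no effect and ±100 for the full control effect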). As to conditions: ME-180 (cervical carcinoma) SIE beta-lactamase reporter, IL-6 stimulated, 5 h; at 7.69 µM (top of the series) unless noted. In outline:
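Emission at 460 and 530 nm (excitation 405 nm) reports SIE-controlled beta-lactamase in ME-180 cells. Cells received compound with 40 pM IL-6 for 5 hrs at 37 C; data scaled between 300 pM IL-6 and 125 nM JAK-inhibitor controls.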

The target in test [4] is Glucocorticoid receptor (Homo sapiens) (UniProt P04150). The test is described as follows: GR-GFP Redistribution (AID 450;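 active = compounds whose dose series gives a full or clear partial fitted curve of increased nuclear translocation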; also: potency is read from the fitted curve at half-maximal effect). As to conditions: U2OS GR-GFP nuclear translocation, laser cytometry, 2 h.
Glucocorticoid receptor (Homo sapiens), sequence (P04150 whole entry, looked up): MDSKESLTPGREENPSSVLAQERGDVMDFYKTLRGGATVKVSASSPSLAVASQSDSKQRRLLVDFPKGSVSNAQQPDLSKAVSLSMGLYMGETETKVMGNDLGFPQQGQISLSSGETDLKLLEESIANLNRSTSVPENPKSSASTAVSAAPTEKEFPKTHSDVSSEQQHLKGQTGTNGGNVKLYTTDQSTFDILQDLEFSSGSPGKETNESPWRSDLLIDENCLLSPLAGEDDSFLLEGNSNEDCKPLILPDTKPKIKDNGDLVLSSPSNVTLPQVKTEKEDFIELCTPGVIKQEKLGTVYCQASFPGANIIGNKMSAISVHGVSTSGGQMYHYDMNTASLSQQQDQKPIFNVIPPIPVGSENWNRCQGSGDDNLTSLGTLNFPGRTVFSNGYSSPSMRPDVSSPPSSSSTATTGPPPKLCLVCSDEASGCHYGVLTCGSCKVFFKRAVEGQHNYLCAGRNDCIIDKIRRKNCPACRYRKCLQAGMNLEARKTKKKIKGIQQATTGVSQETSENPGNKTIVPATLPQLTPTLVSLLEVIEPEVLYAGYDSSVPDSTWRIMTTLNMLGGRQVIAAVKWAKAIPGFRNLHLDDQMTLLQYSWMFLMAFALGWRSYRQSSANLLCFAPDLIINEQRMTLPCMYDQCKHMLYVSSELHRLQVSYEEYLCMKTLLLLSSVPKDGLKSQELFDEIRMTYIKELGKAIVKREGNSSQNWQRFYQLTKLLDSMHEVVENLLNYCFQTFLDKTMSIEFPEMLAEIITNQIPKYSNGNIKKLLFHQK
The target is the same in test [5]. In words: GR-EFC Redistribution (AID 451; calls by dose curve; also: potency is read from the fitted curve at half-maximal effect). As to conditions: CHO-K1 GR-EFC translocation, beta-gal luminescence, 2 h. In outline:
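Translocation of GR-ED fusion to nuclear EA restores b-gal, read by luminescence after 1 h room-temperature detection. Engineered CHO-K1 biosensor cells, 1,000/well, exposed 2 h at 37 C to titrations up to 46 uM final.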

The target in test [6] is Mitogen-activated protein kinase 10 (Mus musculus) (UniProt Q61831). In words: JNK3 AlphaScreen Assay (AID 530; active = well fitted curve in either direction with a large enough effect, not every such curve was filed as active;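 also: kinase came from lysate of stimulated human HepG2 cells; signal reports phosphorylation of biotinylated GST-cJun 1-79 at Ser73 with 10 µM ATP; % is scaled to controls: 0 for no effect and ±100 for the full control effect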). The method in brief:
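qHTS titrations with 15 min compound pre-incubation before adding ATP (10 uM final). Read-out: AlphaScreen of Ser73-phosphorylated biotin-GST-cJun using HepG2 lysate JNK3 activated by IL-1β and TNFα.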
A general note: In Alpha technology, singlet oxygen from a donor bead excites a nearby acceptor bead.

For test [7], the target named is 3',5'-cyclic-AMP phosphodiesterase 4B (Homo sapiens) (UniProt Q07343). In words: qHTS Assay for Inhibitors of PDE-IV (AID 607; active = well fitted activation curve with a large enough effect in the main read-out, with a control signal flat, not every such curve was filed as active; also: % of control where 0% means no effect). The method in brief: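 The readout is membrane depolarisation from a cAMP-sensing CNG channel, detected with a potential dye at ex 535/em 590. Cells were HEK293-derived (endogenous PDE-IV) at 1000 cells/well, titrated up to 22.9 uM final.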
3',5'-cyclic-AMP phosphodiesterase 4B (Homo sapiens), sequence (Q07343 whole entry, looked up): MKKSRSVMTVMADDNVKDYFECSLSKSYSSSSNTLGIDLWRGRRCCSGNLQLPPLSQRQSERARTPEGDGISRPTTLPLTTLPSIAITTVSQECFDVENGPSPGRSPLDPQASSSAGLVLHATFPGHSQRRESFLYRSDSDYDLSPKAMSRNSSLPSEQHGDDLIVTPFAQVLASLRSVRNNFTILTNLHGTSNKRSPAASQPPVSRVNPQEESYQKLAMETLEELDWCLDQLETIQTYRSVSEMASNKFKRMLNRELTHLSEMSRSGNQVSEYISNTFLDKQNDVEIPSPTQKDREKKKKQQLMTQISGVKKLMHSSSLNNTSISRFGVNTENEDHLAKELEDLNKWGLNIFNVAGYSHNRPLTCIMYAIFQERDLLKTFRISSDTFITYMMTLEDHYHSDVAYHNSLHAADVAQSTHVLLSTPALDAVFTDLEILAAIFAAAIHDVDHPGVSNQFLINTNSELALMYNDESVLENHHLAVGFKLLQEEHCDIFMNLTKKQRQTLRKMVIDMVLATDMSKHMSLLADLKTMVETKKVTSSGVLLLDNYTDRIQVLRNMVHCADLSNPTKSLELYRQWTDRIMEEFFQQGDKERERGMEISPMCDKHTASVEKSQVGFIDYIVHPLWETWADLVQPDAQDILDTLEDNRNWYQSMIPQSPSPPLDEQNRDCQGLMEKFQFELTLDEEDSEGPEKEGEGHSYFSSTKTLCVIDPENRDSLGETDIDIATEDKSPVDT
Background: qHTS replaces the single test concentration by a dilution series.

In test [8] the target is Cytochrome P450 2C19 (Homo sapiens) (UniProt P33261). The test is described as follows: qHTS Assay for Inhibitors and Substrates of Cytochrome P450 2C19 (AID 899). Also: % is scaled to controls: 0 for no effect and ±100 for the full control effect; nearly all actives have a fitted effect of over 60% in size. The method in brief:
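Reactions contain 5nM enzyme, 10uM Luciferin-H EGE (KM) and 50mM KPO4; compound preincubates 10 min at 37C, NADPH regeneration starts turnover for 60 min. Luminescence after detection reagent gives activity.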

A short description of test [9]: NFAT Signaling Pathway (AID 444; active = well fitted curve in either direction with a large enough effect, not every such curve was filed as active;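 also: carbachol stimulus at about its EC50 of 1 µM final; % is scaled to controls: 0 for no effect and ±100 for the full control effect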). As to conditions: Jurkat NFAT-bla M1, carbachol, beta-lactamase ratio, 5 h; at 7.69 µM (top of the series) unless noted. In outline:
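Read-out: CCF4 FRET ratio (460 nm/530 nm) after 1 h RT dye loading, used for %activity and AC50 from titration series. Cells: Jurkat NFAT-β-lactamase/M1 line, treated with compound plus 1 uM carbachol for 5 h, 37 °C.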

Test [10] concerns the target Guanine nucleotide-binding protein G(i) subunit alpha-1 (Homo sapiens) (UniProt P63096). The test is described as follows: qHTS Assay for Inhibitors of RGS12 GoLoco Motif Activity (Green Fluorophore) (AID 879).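 Also: 0% = labeled peptide with Gαi1 and full inhibition = labeled peptide alone without protein; negative values mean loss of peptide binding seen as reduced polarization.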 The method in brief: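 A drop in FITC polarization marked displacement of the FITC-tagged RGS12 GoLoco peptide (10 nM) from Gαi1 (50 nM). Compounds were incubated 10 min at room temperature in Tris pH 7.5 buffer containing 150 mM NaCl, 0.1 mM GDP and 0.05% NP40; unlabeled peptide titration served as control.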

Test [11] in a line: qHTS Assay for Identification of Small Molecule Agonists for Thrombopoietin (TPO) Signaling Pathway (AID 917). Also: % is scaled to controls: 0 for no effect and ±100 for the full control effect. In outline:
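Human TPO receptor–transfected Ba/F3 cells (murine, IL-3-dependent) in IL-3-deficient medium; compounds plus TPO at EC50, 26 pM final; 24 hrs, 37 C; GpIIb-luciferase luminescence after 10 min RT detection.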

Test [12] addresses Muscarinic acetylcholine receptor M1 (Rattus norvegicus) (UniProt P08482). The test is described as follows: qHTS Assay for Antagonists of Acetylcholine Muscarinic M1 Receptor: Kinetic Measurement of Intracellular Calcium Response (AID 943).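 Also: Fluo-4 calcium signal as peak divided by basal fluorescence over 4 min; nearly all actives have a fitted effect of over 75% in size.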 In outline:
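Antagonism measured as reduction of carbachol-evoked (EC80, 100 nM final) calcium flux in rat M1-CHO cells after 10 min compound exposure. Fluo-4 signal read kinetically; ratio of maximal to basal fluorescence.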

Test [13] shares this target. In words: qHTS Assay for Antagonists of Acetylcholine Muscarinic M1 Receptor: Measurement of IP-One Response (AID 944). Also: nearly all actives have a fitted effect of over 75% in size. In outline:
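IP1 accumulation measured via TR-FRET between d2-IP1 and Eu-cryptate anti-IP1 antibody after carbachol (200 nM, EC80) stimulation for 30 min; rat M1-transfected CHO cells received compound 10 min before agonist.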

Test [14] addresses Pyruvate kinase (Leishmania mexicana) (UniProt Q27686). In words: qHTS Validation Assay for Inhibitors of Leishmania Mexicana Pyruvate Kinase (AID 945).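 Also: 0% = DMSO only neutral control wells.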 In outline: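 An endpoint luciferase assay: 0.2 nM LmPYK E451W turns over 0.5 mM PEP with 0.1 mM ADP for 1 h at room temperature, pH 7.2, before PKLight addition. Values are normalized to DMSO-only wells.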
For test [15], the target named is Pyruvate kinase PKM (Homo sapiens) (UniProt P14618). The test is described as follows: qHTS Assay for Activators of Human Muscle Pyruvate Kinase (AID 954; active = well fitted curve in the direction sought with a large enough effect, not every such curve was filed as active;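 also: 0% = uninhibited enzyme and -100% = no enzyme or full thiadiazolimine inhibition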). In outline: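 PKM2, human, >95% pure, 0.1 nM; PEP 0.5 mM (Km), ADP 0.1 mM; 50 mM imidazole pH 7.2, 50 mM KCl, 0.01% Tween 20, 0.05% BSA; 1 h RT; luciferase luminescence readout.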
Pyruvate kinase PKM (Homo sapiens), sequence (P14618 whole entry, looked up): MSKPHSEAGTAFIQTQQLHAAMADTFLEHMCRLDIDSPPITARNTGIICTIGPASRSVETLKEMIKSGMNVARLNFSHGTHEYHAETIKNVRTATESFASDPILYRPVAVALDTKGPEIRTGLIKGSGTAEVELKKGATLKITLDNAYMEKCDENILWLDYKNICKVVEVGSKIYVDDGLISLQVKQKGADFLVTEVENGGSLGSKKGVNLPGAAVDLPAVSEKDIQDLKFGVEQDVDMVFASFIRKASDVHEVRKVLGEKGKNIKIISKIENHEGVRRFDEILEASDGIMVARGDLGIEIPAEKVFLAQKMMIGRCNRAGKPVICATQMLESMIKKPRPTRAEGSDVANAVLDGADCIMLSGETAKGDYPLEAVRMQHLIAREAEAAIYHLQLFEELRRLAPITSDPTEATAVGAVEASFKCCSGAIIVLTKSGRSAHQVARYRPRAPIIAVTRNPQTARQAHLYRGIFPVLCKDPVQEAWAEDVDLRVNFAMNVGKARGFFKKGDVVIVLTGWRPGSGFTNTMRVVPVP
The target of test [16] is Alpha-galactosidase A (Homo sapiens) (UniProt P06280). The test is described as follows: Counterscreen for Glucocerebrosidase Inhibitors: qHTS Assay for Human alpha-Galactosidase at pH 4.5 (AID 992). Also: 0% is about no effect. The method in brief: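 Fluorogenic 4-MU alpha-D-galactoside (80 uM) hydrolysis, 2 nM enzyme, pH 4.5 citrate buffer + 0.005% Tween-20; 20 min RT; NaOH/glycine pH 10 stop; Ex365/Em440. Compounds titrated 0.7 nM–77 uM; Hill-equation AC50.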
Alpha-galactosidase A (Homo sapiens), sequence (P06280 whole entry, looked up): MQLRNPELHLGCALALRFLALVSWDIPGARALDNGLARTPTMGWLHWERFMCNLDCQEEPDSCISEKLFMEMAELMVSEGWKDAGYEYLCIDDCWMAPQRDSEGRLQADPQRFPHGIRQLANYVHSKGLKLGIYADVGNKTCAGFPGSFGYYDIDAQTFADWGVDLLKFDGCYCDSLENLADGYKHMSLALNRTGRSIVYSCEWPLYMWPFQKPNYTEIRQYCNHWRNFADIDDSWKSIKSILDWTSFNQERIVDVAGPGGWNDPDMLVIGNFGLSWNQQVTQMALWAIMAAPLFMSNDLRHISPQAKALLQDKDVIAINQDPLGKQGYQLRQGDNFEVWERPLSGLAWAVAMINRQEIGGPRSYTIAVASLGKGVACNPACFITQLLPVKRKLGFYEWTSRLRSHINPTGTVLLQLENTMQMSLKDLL
A general note: The purpose of a counterscreen is to sort out artefacts and off-target activity.

Test [17] deals with alpha-glucosidase (Oryza sativa, rice) (UniProt Q653V4). In words: Counterscreen for Glucocerebrosidase Inhibitors: qHTS Assay for Rice alpha-Glucosidase at pH 5.0 (AID 997).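 Also: 0% = full activity with enzyme and -100% = basal without enzyme.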 In outline:
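Endpoint fluorogenic assay at pH 5.0: compounds (0.7 nM to 77 uM) titrated against 4 nM rice enzyme and 400 uM 4-MU-alpha-glucoside for 20 min at room temperature; NaOH/glycine stop, read ex 365/em 440 nm, Hill-fitted AC50.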

Test [18] addresses Alpha-galactosidase (Coffea arabica) (UniProt Q42656). The test is described as follows: Counterscreen for Glucocerebrosidase Inhibitors: qHTS Assay for Coffee Bean alpha-Galactosidase at pH 5.9 (AID 998).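 Also: plate controls were uninhibited enzyme for no effect and no-enzyme basal signal for full effect.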 In outline: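 Fluorogenic 4-MU substrate hydrolysis, 80 uM substrate and 2 nM coffee bean alpha-galactosidase, pH 5.9 citrate buffer, 20 min at room temperature, then NaOH/glycine stop. Titration 0.7 nM–77 uM, normalized to no-enzyme and enzyme controls, AC50 via Hill equation.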

Test [19] has as its target Cytochrome P450 2D6 (Homo sapiens) (UniProt P10635). In words: qHTS Assay for Inhibitors and Substrates of Cytochrome P450 2D6 (AID 891).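 Also: luciferin methyl ether substrate demethylated by CYP2D6 with NADPH regeneration; % is scaled to controls: 0 for no effect and ±100 for the full control effect; nearly all actives have a fitted effect of over 60% in size.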 The method in brief: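 Luminescent read-out of luciferin formed by 5 nM human CYP2D6 demethylating 30 uM Luciferin-ME EGE (Km level) over 60 min at room temperature after NADPH regeneration addition. Data normalized to full inhibition by 1.43 uM quinidine.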

Alpha-galactosidase (Coffea arabica), sequence (Q42656 whole entry, looked up): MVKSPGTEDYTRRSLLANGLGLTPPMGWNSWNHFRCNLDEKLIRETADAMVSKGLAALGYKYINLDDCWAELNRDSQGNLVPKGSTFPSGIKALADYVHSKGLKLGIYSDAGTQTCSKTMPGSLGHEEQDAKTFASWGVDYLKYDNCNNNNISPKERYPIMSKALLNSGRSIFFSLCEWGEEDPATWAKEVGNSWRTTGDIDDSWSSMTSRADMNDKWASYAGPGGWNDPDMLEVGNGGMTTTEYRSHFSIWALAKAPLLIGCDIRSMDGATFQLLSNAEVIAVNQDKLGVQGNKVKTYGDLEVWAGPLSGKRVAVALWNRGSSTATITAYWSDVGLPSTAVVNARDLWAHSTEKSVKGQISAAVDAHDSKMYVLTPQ
Guanine nucleotide-binding protein G(i) subunit alpha-1 (Homo sapiens), sequence (P63096 whole entry, looked up): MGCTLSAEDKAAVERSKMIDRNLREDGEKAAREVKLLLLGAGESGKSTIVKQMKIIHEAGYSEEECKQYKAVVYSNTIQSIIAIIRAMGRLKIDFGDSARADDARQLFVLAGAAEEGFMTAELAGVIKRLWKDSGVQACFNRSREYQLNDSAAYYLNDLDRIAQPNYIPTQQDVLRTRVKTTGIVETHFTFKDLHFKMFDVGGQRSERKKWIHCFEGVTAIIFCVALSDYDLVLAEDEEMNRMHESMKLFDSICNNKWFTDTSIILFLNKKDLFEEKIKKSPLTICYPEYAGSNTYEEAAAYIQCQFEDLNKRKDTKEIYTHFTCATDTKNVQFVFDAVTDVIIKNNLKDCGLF
Muscarinic acetylcholine receptor M1 (Rattus norvegicus), sequence (P08482 whole entry, looked up): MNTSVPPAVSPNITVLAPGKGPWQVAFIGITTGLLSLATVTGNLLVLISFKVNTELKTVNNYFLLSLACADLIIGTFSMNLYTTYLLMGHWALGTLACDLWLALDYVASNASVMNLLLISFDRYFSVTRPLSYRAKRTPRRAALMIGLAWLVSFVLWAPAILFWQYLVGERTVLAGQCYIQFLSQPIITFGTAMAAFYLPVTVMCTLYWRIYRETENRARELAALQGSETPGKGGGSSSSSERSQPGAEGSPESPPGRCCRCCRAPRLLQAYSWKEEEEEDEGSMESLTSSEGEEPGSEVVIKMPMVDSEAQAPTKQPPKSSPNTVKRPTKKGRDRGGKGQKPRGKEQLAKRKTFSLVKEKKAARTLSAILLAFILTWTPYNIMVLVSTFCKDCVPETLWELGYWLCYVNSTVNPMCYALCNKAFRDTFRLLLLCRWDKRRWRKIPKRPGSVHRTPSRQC
Cytochrome P450 1A2 (Homo sapiens), sequence (P05177 whole entry, looked up): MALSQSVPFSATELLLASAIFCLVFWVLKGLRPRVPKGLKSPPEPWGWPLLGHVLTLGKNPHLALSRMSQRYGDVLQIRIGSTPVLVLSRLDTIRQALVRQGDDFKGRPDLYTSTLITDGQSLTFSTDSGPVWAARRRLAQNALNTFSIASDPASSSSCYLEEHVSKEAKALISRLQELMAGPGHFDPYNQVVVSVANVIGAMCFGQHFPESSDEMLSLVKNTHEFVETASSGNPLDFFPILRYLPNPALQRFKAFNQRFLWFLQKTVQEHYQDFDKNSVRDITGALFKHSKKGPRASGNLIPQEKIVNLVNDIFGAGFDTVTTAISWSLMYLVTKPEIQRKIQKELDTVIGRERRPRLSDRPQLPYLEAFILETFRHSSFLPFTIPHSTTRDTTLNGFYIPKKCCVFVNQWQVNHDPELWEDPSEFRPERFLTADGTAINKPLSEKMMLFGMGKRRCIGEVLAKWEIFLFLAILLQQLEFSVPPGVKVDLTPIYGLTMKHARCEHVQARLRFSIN
Pyruvate kinase (Leishmania mexicana), sequence (Q27686 2-499 E452W): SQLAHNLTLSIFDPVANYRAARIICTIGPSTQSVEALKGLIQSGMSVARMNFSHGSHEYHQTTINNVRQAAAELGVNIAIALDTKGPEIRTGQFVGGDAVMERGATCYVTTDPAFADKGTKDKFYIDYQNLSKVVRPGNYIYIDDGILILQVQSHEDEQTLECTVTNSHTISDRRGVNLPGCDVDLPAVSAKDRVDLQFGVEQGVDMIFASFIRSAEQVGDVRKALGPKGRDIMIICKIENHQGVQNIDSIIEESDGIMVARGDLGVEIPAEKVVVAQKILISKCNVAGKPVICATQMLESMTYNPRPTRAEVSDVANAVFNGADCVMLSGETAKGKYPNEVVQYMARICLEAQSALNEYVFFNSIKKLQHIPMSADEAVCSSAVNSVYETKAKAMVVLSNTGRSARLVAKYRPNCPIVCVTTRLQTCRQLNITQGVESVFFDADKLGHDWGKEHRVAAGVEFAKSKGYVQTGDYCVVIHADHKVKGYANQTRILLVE

In the case of `c1cc(C2N3CCCN2CC3)ccn1` (stereo not given), the activity change, negative = inhibition is 2.62% in test [1] and 2.87% [at 11.4 µM] in [6]. The Potency in test [2] was 1.26 µM (active); in test [4], greater than 46 µM; in test [5] it was greater than 9.22 µM. Moreover, the activity, negative = inhibition in test [3] was 3.03%. Besides, the result in test [7] was inactive. The Potency entry in [8] is “inactive”.
As for `COc1cc2c(cc1O)C[C@@H]1c3c(cc(O)c(OC)c3-2)CCN1C`, the figures for the Potency in test [2], in test [4] and in [5] were 3.98 µM (active), greater than 46 µM and greater than 9.22 µM, respectively. Further, the activity change, negative = inhibition in [9] was -0.493%; in test [6], 4.75% [at 11.4 µM]. Further, in test [3], the activity, negative = inhibition was 0.101%. Moreover, the compound was called inactive in test [7].
In the case of `CC(=O)OCC1=C(C(=O)[O-])N2C(=O)[C@@H](NC(=O)CCC[C@@H](N)C(=O)[O-])[C@@H]2SC1.[Zn+2]`, in test [1], the activity change, negative = inhibition was 13.1% [at 38 µM]. Besides, the Potency entry in test [2], in [6], in test [12] and in test [13] was “inactive” in each case. In addition, in [3], the activity, negative = inhibition was -13.9% [at 38 µM]. Further, the Potency in test [4] and in test [5] was greater than 46 µM throughout. Also, the compound was classed as inactive in test [7], in test [10], in test [11], in test [14], in [15] and in [16]. Moreover, the call in test [17] and in test [18] was inactive.
In the case of `O=C(Nc1cc[c]([Sb](=[O])([OH])[OH])cc1)c1ccccc1`, the activity change, negative = inhibition is -1.71% in test [1], 23.1% in test [9] and -0.0598% [at 11.4 µM] in test [6]. Further, the Potency in test [2] was 5.01 µM (active); in [4], greater than 46 µM. Also, the activity, negative = inhibition in test [3] is -1.59%. In addition, the outcome in test [7] was inactive. For the same compound, the Potency entry in test [19] and in [8] was “inactive” throughout.
Turning to `COc1cc([C@@H](O)CN)ccc1O`, the activity change, negative = inhibition in test [1] was -3.13% [at 38 µM]. For the same compound, the Potency result in test [2], in test [6] and in test [13] was “inactive” throughout. The activity, negative = inhibition in test [3] is 3.87% [at 38 µM]. Moreover, the Potency in test [4] and in test [5] was greater than 46 µM throughout. The call in test [7], in [10], in test [11], in [14], in test [15] and in test [16] was inactive. The outcome in test [17] and in test [18] was inactive.
On to `Nc1ncnc2c1ncn2[C@@H]1O[C@@H](COP(=O)(O)CP(=O)(O)OP(=O)(O)O)[C@H](O)[C@@H]1O`, for which the values for the activity change, negative = inhibition in test [1] and in test [9] were -0.584% [at 38 µM] and 3.86% [at 38 µM], respectively. For the same compound, the Potency result in test [2], in test [6] and in test [13] was “inactive” throughout. Moreover, the activity, negative = inhibition in [3] is -9.36% [at 38 µM]. Further, the Potency in test [4] is greater than 46 µM. The result in test [7], in test [10], in test [11], in test [14], in test [15] and in test [16] was inactive. Further, the result in [17] and in test [18] was inactive.
